{"source": "PubChem BioAssay (EPA / NIEHS)", "note": "Inconclusive results are not listed. The source made the active and inactive calls. Rule for the calls, unless noted: active = hit-call score of the fitted dose curve at least 0.9, where 1 is the maximum; inactive = score below 0.9."}
{"read-out": "Vascular cell adhesion molecule 1 (VCAM1), VCAM1 (gene 7412)", "test": "BSK_MyoF_VCAM1: BioMAP Diversity Plus: MyoF Assay for Vascular cell adhesion molecule 1 (VCAM1) Biomarker Activity (AID 2284231)", "conditions": "primary human lung fibroblasts", "outline": "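Primary human lung fibroblasts (BioMAP MyoF system) dosed with chemical, VCAM-1 measured by ELISA 24 hours later. Fitted in the positive direction against DMSO; parallel SRB staining assessed cytotoxicity.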"}
{"smiles": "C=C(C)[C@H]1CC=C(C)C(=O)C1", "outcome": "inactive"}
{"smiles": "COc1ccc(CCN2CCC(Nc3nc4ccccc4n3Cc3ccc(F)cc3)CC2)cc1", "AC50": "5 µM (active)"}
{"smiles": "COc1ccc(OC)c(N=Nc2c(O)ccc3ccccc23)c1", "AC50": "9.05 µM (active)"}
{"smiles": "c1ccc2cc(Nc3ccc(Nc4ccc5ccccc5c4)cc3)ccc2c1", "outcome": "inactive"}
{"smiles": "CN(C)C(=O)Nc1ccc(Oc2ccc(Cl)cc2)cc1", "outcome": "inactive"}
{"smiles": "C=C(C)C(=O)OCCOCCOCCOCCOC(=O)C(=C)C", "outcome": "inactive"}
{"smiles": "O=C1c2ccccc2C(=O)c2c(O)ccc(O)c21", "outcome": "inactive"}
{"smiles": "CCCCOC(=O)CCCCCCCC(=O)OCCCC", "outcome": "inactive"}
{"smiles": "c1ccc(CCc2ccccc2)cc1", "AC50": "31 µM (active)"}
{"smiles": "c1ccc(Oc2ccccc2)cc1", "outcome": "inactive"}
{"smiles": "Clc1cc(Cl)c(-c2c(Cl)c(Cl)cc(Cl)c2Cl)cc1Cl", "AC50": "2.76 µM (active)"}
{"smiles": "COc1cc(Cl)c(OC)cc1N", "outcome": "inactive"}
{"smiles": "CCCCCCCCCCCCCCCC(=O)OC/C=C(C)/C=C/C=C(C)/C=C/C1=C(C)CCCC1(C)C", "outcome": "inactive"}
{"smiles": "CC(=O)c1c(C)c([N+](=O)[O-])c(C(C)(C)C)c([N+](=O)[O-])c1C", "outcome": "inactive"}
{"smiles": "C=C(C)C(=O)OCCOCCOCCOC(=O)C(=C)C", "outcome": "inactive"}
{"smiles": "CCCCN(CCCC)C(=O)N(CCCC)CCCC", "AC50": "10.5 µM (active)"}
{"smiles": "C=C(C)C(=O)OCC(CC)(COC(=O)C(=C)C)COC(=O)C(=C)C", "AC50": "11.2 µM (active)"}
{"tested_on": "not listed separately", "test": "CCTE_Mundy_HCI_Cortical_NOG_NeuronCount: CCTE's Neurite Outgrowth Assay in rat cortical cells for Neuron Count, Mundy Lab (AID 2284236; active = hit-call score of the fitted dose curve at least 0.9, where 1 is the maximum;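 note: neurons counted by imaging betaIII-tubulin and Hoechst stained cortical cells; cells exposed to compound for about 48 hours before fixation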)", "conditions": "not given", "outline": "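Read-out: neuron number by high-content imaging of betaIII-tubulin (Alexa Fluor-488) and Hoechst-labelled rat primary cortical cells.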"}
{"smiles": "COCCOCCOCCO", "outcome": "inactive"}
{"smiles": "CN(C)CCOC(C)(c1ccccc1)c1ccccn1", "note": "(stereo not given)", "outcome": "inactive"}
{"smiles": "COCCc1ccc(OCC(O)CNC(C)C)cc1", "note": "(stereo not given)", "outcome": "inactive"}
{"tested_on": "not listed separately", "test": "CCTE_Mundy_HCI_Cortical_NOG_BPCount: CCTE's Neurite Outgrowth Assay in rat cortical cells for Branch Point Count, Mundy Lab (AID 2284237)", "conditions": "not given", "outline": "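Measured 50.33 h after dosing, this morphology endpoint uses rat primary cortical cultures labelled for betaIII-tubulin. Branch points are quantified by high-content imaging, with DMSO as negative control and baseline.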"}
{"smiles": "COCCOCCOCCO", "outcome": "inactive"}
{"smiles": "CN(C)CCOC(C)(c1ccccc1)c1ccccn1", "note": "(stereo not given)", "outcome": "inactive"}
{"smiles": "COCCc1ccc(OCC(O)CNC(C)C)cc1", "note": "(stereo not given)", "outcome": "inactive"}
{"read-out": "Collagen I, COL1A1 (gene 1277)", "test": "BSK_MyoF_CollagenI: BioMAP Diversity Plus: MyoF Assay for Collagen I Biomarker Activity (AID 2284238)", "conditions": "primary human lung fibroblasts", "outline": "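Primary human lung fibroblasts (MyoF system) treated 24 h; Collagen I quantified by ELISA and fitted in positive direction against DMSO. Parallel SRB total-protein staining assessed overt cytotoxicity.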"}
{"smiles": "C=C(C)[C@H]1CC=C(C)C(=O)C1", "outcome": "inactive"}
{"smiles": "COc1ccc(CCN2CCC(Nc3nc4ccccc4n3Cc3ccc(F)cc3)CC2)cc1", "AC50": "8.62 µM (active)"}
{"smiles": "COc1ccc(OC)c(N=Nc2c(O)ccc3ccccc23)c1", "outcome": "inactive"}
{"smiles": "c1ccc2cc(Nc3ccc(Nc4ccc5ccccc5c4)cc3)ccc2c1", "outcome": "inactive"}
{"smiles": "CN(C)C(=O)Nc1ccc(Oc2ccc(Cl)cc2)cc1", "outcome": "inactive"}
{"smiles": "C=C(C)C(=O)OCCOCCOCCOCCOC(=O)C(=C)C", "outcome": "inactive"}
{"smiles": "O=C1c2ccccc2C(=O)c2c(O)ccc(O)c21", "outcome": "inactive"}
{"smiles": "CCCCOC(=O)CCCCCCCC(=O)OCCCC", "outcome": "inactive"}
{"smiles": "c1ccc(CCc2ccccc2)cc1", "AC50": "31.9 µM (active)"}
{"smiles": "c1ccc(Oc2ccccc2)cc1", "outcome": "inactive"}
{"smiles": "Clc1cc(Cl)c(-c2c(Cl)c(Cl)cc(Cl)c2Cl)cc1Cl", "AC50": "2.99 µM (active)"}
{"smiles": "COc1cc(Cl)c(OC)cc1N", "outcome": "inactive"}
{"smiles": "CCCCCCCCCCCCCCCC(=O)OC/C=C(C)/C=C/C=C(C)/C=C/C1=C(C)CCCC1(C)C", "outcome": "inactive"}
{"smiles": "CC(=O)c1c(C)c([N+](=O)[O-])c(C(C)(C)C)c([N+](=O)[O-])c1C", "outcome": "inactive"}
{"smiles": "C=C(C)C(=O)OCCOCCOCCOC(=O)C(=C)C", "outcome": "inactive"}
{"smiles": "CCCCN(CCCC)C(=O)N(CCCC)CCCC", "AC50": "9.53 µM (active)"}
{"smiles": "C=C(C)C(=O)OCC(CC)(COC(=O)C(=C)C)COC(=O)C(=C)C", "AC50": "10.2 µM (active)"}
